# Measurements reported in ChEMBL document CHEMBL3433997, “St. Jude Leishmania screening dataset” (2016).
# Experiments:
# Assay type in all cases: functional
# [1] = target: Solute carrier family 2, facilitated glucose transporter member 1 (Homo sapiens) (UniProt P11166); assay: ST_JUDE_LEISH: Cytotoxicity at 2uM final concentration against transgenic Leishmania Mexicana promastigotes LmGLUT1 that are glucose transport deficient and complemented with the human glucose transporter GLUT1. Activity is measured by DNA content using SYBR green in vitro
# Chain of Solute carrier family 2, facilitated glucose transporter member 1 (Homo sapiens) (P11166 whole entry): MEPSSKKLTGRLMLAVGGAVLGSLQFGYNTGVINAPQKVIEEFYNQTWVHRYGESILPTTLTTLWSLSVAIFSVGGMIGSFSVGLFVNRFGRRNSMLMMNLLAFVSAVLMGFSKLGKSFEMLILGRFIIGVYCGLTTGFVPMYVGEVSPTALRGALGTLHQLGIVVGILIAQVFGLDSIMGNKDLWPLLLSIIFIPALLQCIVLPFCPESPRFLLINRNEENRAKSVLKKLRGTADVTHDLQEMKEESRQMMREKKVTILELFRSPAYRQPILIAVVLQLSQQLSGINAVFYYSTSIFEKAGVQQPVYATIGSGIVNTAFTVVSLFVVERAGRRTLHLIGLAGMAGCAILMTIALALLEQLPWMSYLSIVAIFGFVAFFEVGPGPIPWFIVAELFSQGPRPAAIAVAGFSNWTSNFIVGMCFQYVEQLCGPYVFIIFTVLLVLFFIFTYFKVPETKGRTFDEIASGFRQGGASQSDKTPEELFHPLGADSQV
# [2] = target: Hexose transporter 1 (Plasmodium falciparum) (UniProt O97467); assay: ST_JUDE_LEISH: Cytotoxicity at 2uM final concentration against transgenic Leishmania Mexicana promastigotes LmPfHT that are glucose transport deficient and complemented with the Plasmodium falciparum hexose transporter. Activity is measured by DNA content using SYBR green in vitro
# [3] = target: Glucose transporter (Leishmania mexicana) (UniProt O61059); assay: ST_JUDE_LEISH: Cytotoxicity at 2uM final concentration against transgenic Leishmania Mexicana promastigotes LmGT2 that are glucose transport deficient and complemented with the L. Mexicana glucose transporter 2. Activity is measured by DNA content using SYBR green in vitro
SMILES,inhibition [1] [%],inhibition [2] [%],inhibition [3] [%]
CCc1nc2c(cnn2CC)c(NC2CCOCC2)c1CNC(=O)N1CCOCC1,3.81,-1.12,-0.36
COc1ccc(O)c(C(=O)c2cc(C#N)c(=O)n(-c3ccc(Oc4ccccc4)cc3)c2)c1,10.2,8.65,9.41
CCCC(C)c1cnc2nc(N)nc(N)c2c1C (stereo unspecified),3.61,4.91,4.24
O=C(Nc1ccc([N+](=O)[O-])cc1Cl)c1cc2ccccc2cc1O,0.6,1.59,1.3
CCOc1ccccc1CON1C(N)=NC(N)=NC1(C)C,4.48,3.69,7.54
CCCc1cc(C(=O)N[C@@H](Cc2ccccc2)[C@H](O)CNC(C)C)c(F)c(N2CCCC2=O)c1,-2.2,-0.79,-0.74
CC(c1cccc(Nc2nccc(-c3c(-c4cccc(NC(=O)c5c(F)cccc5F)c4)nn4ncccc34)n2)c1)S(C)(=O)=O (stereo unspecified),-2.21,1.6,0.35
NCc1ccc(CNCc2cccc(-c3ccc(-c4nc5cc(C(F)(F)F)ccc5[nH]4)cc3)c2)cc1,2.92,1.34,0.8
CCN1CCN(C(=O)NC(C(=O)N(C)Cc2ccc(-c3ccc(C(F)(F)F)cc3)cc2)c2cccs2)C(=O)C1=O (stereo unspecified),1.34,0.77,1.3
Oc1cc(NC[C@H]2CCC[C@@H]2NCc2cc(Br)cc(Br)c2)nc2ccccc12,2.99,4.07,3.27
O=C(CCC1CCCC1)N(Cc1ccc(-c2ccc(CNCCc3ccccc3)cc2)cc1)C1CCCNC1 (stereo unspecified),-0.19,1.6,0.14
CN(C)CCN(C)Cc1ccc(-c2ccc3c(Nc4ccc(Cl)cc4F)ccnc3c2)o1,1.16,2.08,2.79
CN(C)CCCOc1cccc(NC(=O)Nc2ccc(Cl)c(Cl)c2)c1,-1.47,-0.6,-1.24
O=C(NCCN1CCCC1)c1ccc(-c2cccc(-c3nc4cc(F)ccc4[nH]3)c2)cc1,-0.16,0,-0.53
O=C(CC1SC(N2N=C(c3cccs3)CC2c2ccccc2)=NC1=O)Nc1ccccc1F (stereo unspecified),14.2,11.5,3.51
O=c1cc(NCCCNCc2scc3c(Cl)cc(C(F)(F)F)nc23)[nH]c2ccccc12,2.13,2.43,3.05
CC1(C)N=C(N)N=C(N)N1OCCc1ccc2ccccc2c1,1.63,1.47,3.22
C=CCC(CC=C)N1C(=O)C(c2ccccc2)(c2ccccc2)N=C1N,0.75,-0.83,0.62
CCCC1(NC[C@@H](O)[C@H](Cc2ccccc2)NC(=O)c2cc(NCC)cc(N3CCCCS3(=O)=O)c2)CCCC1,4.97,5.31,3.48
Cc1cc(=O)c2cc(Oc3ccc(OC(F)(F)F)cc3)ccc2[nH]1,-0.06,0.96,-1.19
Oc1cc(Nc2ccnc3cc(-c4ccc(CN5CCCCC5)o4)ccc23)c(Cl)cc1F,3.23,6.46,3.68
CN(C)CCOC(=O)C1(O)CCC2CC1C2(C)C (stereo unspecified),2.52,2.06,2.45
CN(c1ccc2c(c1)nc(Nc1cc(C(C)(C)C)on1)n2C)c1ccnc(Nc2ccc(CS(C)(=O)=O)cc2)n1,-1.02,0.41,-1.74
CC(=O)Nc1cccc(CNc2cc(C)nc(Nc3ccc(C)cc3)n2)c1,9.07,8.32,0.76

SMILES,inhibition [1] [%],inhibition [2] [%],inhibition [3] [%]
Cc1cc(N)c2cc(NC(=O)c3cc(C(F)(F)F)cc(C(F)(F)F)c3)ccc2n1,0.38,1.04,0.8
NCCCCc1c(-c2ccc(Cl)c(Cl)c2)[nH]c2ccc(Cl)cc12,-2.7,-1.68,-3.34
Cc1cc(N2CCCC2)nc(Nc2ccc(NC(=O)c3ccccc3F)cc2)n1,1.09,2.77,-0.95
CCCN(Cc1nnc(-c2ccco2)o1)C(=O)C1CCN(c2ncc(C(F)(F)F)cc2Cl)CC1,11.4,10.2,10.8
Cc1cccc2nc(-c3ccc(-c4ccc(CN5CCN(CCN6CCOCC6)CC5)cc4)s3)[nH]c12,2.9,3.89,1.02
CCOC(=O)c1ccc(NCc2ccccn2)cc1,3.11,3.01,2.96
c1ccc2c(CNc3nc(NCC4CCCCC4)nc4[nH]cnc34)cccc2c1,4.27,5.29,2.36
CO/C(=C\C=C\c1cc2cc(Cl)c(Cl)cc2[nH]1)C(=O)NCCCN1CCN(c2cccc(O)c2)CC1,10.4,11.7,11.8
Cc1ccc(Cl)c2sc(N3CCN(C(=O)c4ccc([N+](=O)[O-])o4)CC3)nc12,62.4,54.6,27.6
CCC(Cc1cnc2nc(N)nc(N)c2n1)c1ccc(C(=O)N[C@@H](CCC(=O)O)C(=O)O)cc1 (stereo partly specified),11.9,22.1,3.38
O=C(/C=C/c1ccc(Cl)c(Cl)c1)NCCCCCN1CCC(NC(=O)c2cc(Cl)ccc2F)CC1,2.96,1.12,-0.02
CCc1c(CCNCCCCCCNCCc2ccc(Br)cc2)ccc(OC)c1OC,36.3,10.9,103
CN(C)CCC=C1c2ccccc2Sc2c(O)cc(Cl)cc21,-0.51,4.06,1.71
O=C(NC(c1ccccc1)c1ccccc1)C(c1cc2ccccc2o1)N1CCN(C(c2ccccc2)c2ccccc2)CC1 (stereo unspecified),4.42,2.92,0.24
O=C(NCc1cccc(C(F)(F)F)c1)[C@@H]1CCCN1C(=O)c1ccc(O)c(-c2ccc(Cl)c(Cl)c2)c1,-0.44,-0.25,0.24
OCC1CCN(Cc2ccc(-c3cccc(-c4nc5cc(F)ccc5[nH]4)c3)cc2)CC1,-1.93,-1.06,-1.42
COc1cccc(-c2ccc(NC(=O)C3CCCN(Cc4cccc(OC)c4O)C3)cc2)c1 (stereo unspecified),3.21,2.29,-0.64
COc1ccc(C23Oc4cc(OC)cc(OC)c4C2(O)C2(CC3c3ccccc3)SCCCS2)cc1 (stereo unspecified),0.76,-0.16,1.15
CCCCCC(NCCCC)c1ccc(OCCOc2ccc(C(CCCCC)NCCCC)cc2)cc1 (stereo unspecified),60.3,86,85.3
NC(Cc1cccc(I)c1)C(=O)NCC1CCCO1 (stereo unspecified),1.94,0.37,0.96
O=C(Nc1cccc(-c2ccc(-c3nc4ccccc4[nH]3)cc2)c1)c1cccnc1,6.47,0.4,-0.92
NC1CCN(Cc2ccc(-c3ccc(-c4nc5ccccc5[nH]4)s3)cc2)C1 (stereo unspecified),3.97,1.77,3.21
CS(=O)(=O)c1cccc(-c2cnc(N)c3cc(-c4ccc5c(c4)OCO5)ccc23)c1,8.59,8.33,7.36
CN(C)Cc1cccc(-c2cc3c(-c4cnn(C)c4)c(Cl)cnc3[nH]2)c1,95.7,95,94.2

SMILES,inhibition [1] [%],inhibition [2] [%],inhibition [3] [%]
Cc1ccccc1Nc1nc(Nc2ccccc2)c2ccccc2n1,38.8,44,13
CCOc1cc(N)c2nc3ccc([N+](=O)[O-])cc3cc2c1,16.1,20.1,6.39
Nc1nc(N)c2c(ccc3[nH]ccc32)n1,0.22,2.46,2.25
CCn1ncc2c(N3CCCC3=O)cc(C(=O)N[C@@H](Cc3ccccc3)[C@H](O)CNC(C)(C)c3cccc(OC)c3)cc21,2.35,-0.95,0.04
CCCCN(CCCC)Cc1cc(N(C)c2ccc([N+](=O)[O-])cn2)ccc1O,2.39,-0.26,1.69
Fc1ccc2[nH]c(-c3cccc(-c4ccc(CN5CCN(c6ccncc6)CC5)cc4)c3)nc2c1,0.76,1.36,0.8
CS(=O)(=O)c1ccccc1CNC(=O)c1cccc(-c2ccc(-c3nc4cc(C(F)(F)F)ccc4[nH]3)cc2)c1,2.38,1.77,0.15
CCCCCOc1ccc(C=NNc2nc(O)cc(-c3ccccc3)n2)cc1,2.62,2.5,1.79
Cc1ccc(-c2nnc(Nc3ccc(OCC(N)=O)cc3)c3ccccc23)cc1S(=O)(=O)NCC1CCCO1 (stereo unspecified),1.11,3.81,2
Cc1ccc(NC(=O)NC2CCN(c3ccnc4ccccc34)CC2)cc1,1.13,1.21,2.3
Cc1cc(N)c2cc(NC(=O)/C=C/c3ccccc3)ccc2n1,-0.18,0.45,-0.79
CC(C)c1ccc(CN2CCCCC(NC(=O)c3cc(-c4ccccc4Cl)cs3)C2)cc1 (stereo unspecified),-0.41,-1.98,-4.09
Cc1cc(CN2CC[C@H](NC(=O)c3ccc(Cl)c(Cl)c3)C2)ccc1OCCCN(C)C,-2.61,-3.17,-2.57
CN(C(=O)Cc1ccc(Cl)c(Cl)c1)C1CCN(CCCCCNC(=O)/C=C/c2ccc(Cl)c(Cl)c2)CC1,4.46,3.72,3.27
NC1CCCN(Cc2ccc(-c3cccc(-c4nc5ccccc5[nH]4)c3)cc2)C1 (stereo unspecified),3.53,4.34,4.25
CCCCNCc1ccc(-c2nc(CN(CCCn3ccnc3)C(=O)NC3CC3c3ccccc3)cs2)cc1 (stereo unspecified),3.77,3.79,4.29
CC(=O)Oc1cc(C)ccc1C1CCN(CCCCNC(=O)c2ccc(-c3ccc(C(F)(F)F)cc3)cc2)CC1,1.9,2.04,1.11
CCN(CC)CCCC(C)Nc1c2ccccc2nc2ccc3ccccc3c12 (stereo unspecified),1.95,2.89,2.22
CC/N=C(/NCCCCCCN/C(=N/CC)NCc1ccccc1)NCc1ccccc1,0.49,-0.55,-2.09
Cc1nnc2sc(-c3cccc(NC(=O)c4ccc(N5CCCCC5)c([N+](=O)[O-])c4)c3)nn12,0.34,-1.03,-0.5
CN(C)c1nc2cc(-n3cnc4cc(-c5ccc(Cl)cc5)sc4c3=O)ccc2n1CCCN1CCCC1,12,13.9,6.91
O=C(Cn1c(CCc2cccc(F)c2F)cc(=O)c2ccccc21)N(CCN1CCCC1)Cc1ccc(-c2ccc(C(F)(F)F)cc2)cc1,1.56,2.33,2.03
O=C(Nc1ccc(C(F)(F)F)cc1)c1ccc(S(=O)(=O)NC2CCN(CC3CCCCC3)CC2)cc1,1.19,0.54,-1.52
CC(C)(C)c1ccc(NC(=O)c2cccc(CN3CCCN(Cc4ccsc4)CC3)c2)cc1,5.17,1.84,1.41
